Data: the supplement of paper PMC10338343
± gives the standard deviation.

system: EfPiwi piRISC loaded with L1MC piRNA (26 nt); experiment: pre-steady-state target cleavage rate (min^-1); auxiliary factor: 500 nM Ephydatia muelleri Gtsf1; guide: L1MC piRNA 5'p-UAACUAAAUACUAUGCAAGCUGUAGG; MIWI and MILI are mouse PIWI proteins and EfPiwi is from a freshwater sponge; tags in brackets are library labels; higher = faster piRNA-guided slicing of the target
In short: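 A transcribed, DNA-blocked target RNA library (0.1 nM) and 1 nM active affinity-purified piRISC bearing one synthetic guide were incubated in HEPES–potassium acetate buffer at 33 °C for 0–8 or 0–960 min, either with or without 500 nM GTSF1 partner protein. Uncleaved targets were sequenced, normalised to depth and to weakly complementary targets, and pooled over three trials, with k3 capped at 0.0001 min^-1. The pre-steady-state cleavage rate was derived with a burst-and-steady-state fit.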

First: UCCUCCUACAGCUUGCAUAGUAUUUAGUUUA
Second: UCCUGGUACACCUUGCAUAGUAUUUAGUAA
The “pre-steady-state target cleavage rate” value of the first is higher: 0.145 ± 0.039 for the first, 0.00351 ± 0.0028 for the second.

First: UCCUGCUACAGCAUGCAUUGUAUUUAGUUA
Second: UCCUGGAUGUCCUUGCAUAUUAUUUAGUUA
The “pre-steady-state target cleavage rate” value of the first is higher: 0.0119 ± 0.0032 for the first, 0.00283 ± 0.0025 for the second.

UCCUGGAACAGCUUGCAUAGUAUGUAGUUA and UCCUGGAACAGCUUGCAUACUAUUUAGUUA are within error of each other in “pre-steady-state target cleavage rate” value: 0.00302 ± 0.0021 for the first, 0.00571 ± 0.0014 for the second.

UCCUGGAUGAGCAUUGCAUAGUAUUUAGUUA and UCCUCCUACAGCUUGCAUAGUAUUUAAUUA are within error of each other in “pre-steady-state target cleavage rate” value: 0.008 ± 0.0029 for the first, 0.00331 ± 0.003 for the second.

Compared with UCCUGGAUCUGGUUGCAUAGUAUUUAGUUA, UCCUCCUACAGCUUGCAAAGUAUUUACUUA is lower in “pre-steady-state target cleavage rate” value: 0.0604 ± 0.015 for the first, 0.00282 ± 0.0024 for the second.

UCCUGGUACACUUGCAUAGUAUUUAGUUA and UCCUCCUACACCUUGCAUAGUAUUUAGUAA are within error of each other in “pre-steady-state target cleavage rate” value: 0.00407 ± 0.0024 for the first, 0.00625 ± 0.003 for the second.

First: UCCUCCUACAGCUAGCAUAGUAUAUAGUUA
Second: UCCUGGUACAGCCUUGCAUAGUAUUUAGUUA
The “pre-steady-state target cleavage rate” value of the first is lower: 0.00495 ± 0.0026 for the first, 0.0209 ± 0.0073 for the second.

Going from UCCUGCUACACCUUGCAUAGUAUUUAGUUA to UCCUGGAUGAGCUUGCAUAGUAUUUAGGUUA, the “pre-steady-state target cleavage rate” value falls from 0.0124 ± 0.0048 to 0.0031 ± 0.002.

Compared with UCCUCCUACAGCUUGCAUAGUAUCUUAGUUA, UCCUGGAACAGCUUGCAUAGUAUUAUGUUA is lower in “pre-steady-state target cleavage rate” value: 0.0254 ± 0.011 for the first, 0.00324 ± 0.0021 for the second.

Going from UCCUCCUACACUUGCAUAGUAUUUAGUUA to UCCUGCUUCAGCUUGCAUAGUAUUUAGAUA, the “pre-steady-state target cleavage rate” value falls from 0.049 ± 0.015 to 0.00521 ± 0.0024.

Compared with UCCUCCUACUCCUUGCAUAGUAUUUAGUAA, UCCUGCAACAGCUUGCAUUGUAUUUAGUUA is higher in “pre-steady-state target cleavage rate” value: 0.00518 ± 0.0033 for the first, 0.0331 ± 0.0081 for the second.

Going from UCCUGGAUGUGUUUGCAUAGUAUUUAGUUA to UCCUCCUACAGCUUGCAUGGUAUUUAGUUA, the “pre-steady-state target cleavage rate” value rises from 0.0181 ± 0.0055 to 0.0681 ± 0.02.

Compared with UCCUCCUUCAGCUUGCAUAGUAAUUAGUUA, UCCUGGAACAGCCUUGCAUAGUAUUUAGUUA is lower in “pre-steady-state target cleavage rate” value: 0.0731 ± 0.025 for the first, 0.0147 ± 0.0046 for the second.

Compared with UCCUGGUAGAGCUUGCAUAGUAAUUAGUUA, UCCUGGUAUCAGCUUGCAUAGUAUUUAGUUA is higher in “pre-steady-state target cleavage rate” value: 0.00406 ± 0.0024 for the first, 0.0704 ± 0.018 for the second.

First: UCCUCCUACAGGUUGCAUAGUAUAUAGUUA
Second: UCCUGCUACAGGAAGCAUAGUAUUUAGUAA
The “pre-steady-state target cleavage rate” value of the first is higher: 0.0129 ± 0.0046 for the first, 0.00302 ± 0.0027 for the second.

Going from UCCUGGAACACCUUGCAUUGUAUUUAGUUA to UCCUCCAACAGGUUGCAUAGUAUUUAGUUA, the “pre-steady-state target cleavage rate” value rises from 0.00411 ± 0.0026 to 0.0491 ± 0.011.

Compared with UCCUGCUACAGCUUGCAUAGUGAUUUAGUUA, UCCUGGAUGUGGCUUGCAUAGUAUUUAGUUA is higher in “pre-steady-state target cleavage rate” value: 0.00289 ± 0.0028 for the first, 0.0125 ± 0.0049 for the second.

UCCUGGAACUGCUUGCUUAGUAUUUAGUUA and UCCUGGUACAGCUUGCAUAAUAUUUAGUUA are within error of each other in “pre-steady-state target cleavage rate” value: 0.00646 ± 0.0033 for the first, 0.00307 ± 0.0027 for the second.

First: UCCUGCUACAGCUUGCUUUGUAUUUAGUUA
Second: UCCUCCUACGGCUUGCAUAGUAUUUAGUUA
The “pre-steady-state target cleavage rate” value of the first is lower: 0.00538 ± 0.003 for the first, 0.0667 ± 0.017 for the second.

With UCCUCCUACACCUUGCAUAGUAUAUAGUUA the “pre-steady-state target cleavage rate” value was 0.00711 ± 0.0039.
